Assay results taken from PubChem BioAssay (EPA / NIEHS).
The source made the active and inactive calls. The calls were made as follows: active = hit-call score of the fitted dose curve at least 0.9, where 1 is the maximum; inactive = score below 0.9.

Assay: ATG_E_Box_CIS: Attagene CIS-FACTORIAL HepG2 Assay for human Enhancer Box (E-box) (AID 2282936)
Details: HepG2 E-box cis-reporter transcription, actives raise or lower the signal
In short: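 HepG2 cells transiently transfected with multiplexed cis-element reporter units, dosed 24 h; reporter mRNA quantified by RT-PCR, 6-FAM labelling, HpaI digestion and capillary electrophoresis. E-box (USF1) signal fitted bidirectionally vs DMSO.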

outcome, inactive:
Cc1[nH]cnc1C[C@H]1CCc2c(C)c3ccccc3n2C1=O, CC(C)CCCCCCCOC(=O)CCCCC(=O)OCCCCCCCC(C)C, O=P(OC(CCl)CCl)(OC(CCl)CCl)OC(CCl)CCl, CC(C)=CCCC(C)=CC=O, COC(=O)c1ccccc1O, O=C1CCC(N2C(=O)c3ccccc3C2=O)C(=O)N1 (stereo not drawn), CC(C)CC(C)(O)C#CC(C)(O)CC(C)C (stereo not drawn), CCC(C)(C)C(=O)O[C@H]1C[C@@H](C)C=C2C=C[C@H](C)[C@H](CC[C@@H]3C[C@@H](O)CC(=O)O3)[C@H]21, CC(C)(O)c1coc(S(=O)(=O)NC(=O)Nc2c3c(cc4c2CCC4)CCC3)c1, O=C(OC[C@H]1O[C@@H](OC(=O)c2cc(O)c(O)c(OC(=O)c3cc(O)c(O)c(O)c3)c2)[C@H](OC(=O)c2cc(O)c(O)c(OC(=O)c3cc(O)c(O)c(O)c3)c2)[C@@H](OC(=O)c2cc(O)c(O)c(OC(=O)c3cc(O)c(O)c(O)c3)c2)[C@@H]1OC(=O)c1cc(O)c(O)c(OC(=O)c2cc(O)c(O)c(O)c2)c1)c1cc(O)c(O)c(OC(=O)c2cc(O)c(O)c(O)c2)c1, Cn1cnc([N+](=O)[O-])c1Sc1ncnc2nc[nH]c12, O=C(O)CC(O)C(=O)O (stereo not drawn), CC[C@H](C)C(=O)O[C@H]1C[C@@H](C)C=C2C=C[C@H](C)[C@H](CC[C@@H]3C[C@@H](O)CC(=O)O3)[C@H]21, O=c1n(CC2CO2)c(=O)n(CC2CO2)c(=O)n1CC1CO1 (stereo not drawn), CC(C)=CCC/C(C)=C/CO, CCOC(=O)CC(CC(=O)OCC)(OC(C)=O)C(=O)OCC, Cc1ccc(C)c(O)c1, CCCCCCCCCCCCCCCO, CC[C@H]1OC(=O)[C@H](C)[C@@H](O[C@H]2C[C@@](C)(OC)[C@@H](O)[C@H](C)O2)[C@H](C)[C@@H](O[C@@H]2O[C@H](C)C[C@H](N(C)C)[C@H]2O)[C@](C)(O)C[C@@H](C)C(=O)[C@H](C)[C@@H](O)[C@]1(C)O, CC(C)CCO, CC(C)CCCCCCOC(=O)c1ccc(C(=O)OCCCCCCC(C)C)c(C(=O)OCCCCCCC(C)C)c1, Cc1c(-c2cccnc2)c2ccccc2n1CCCCC(=O)O, CCCCC(CC)COC(=O)c1ccc(C(=O)OCC(CC)CCCC)cc1 (stereo not drawn), CCCCCCCCO, O=C(O)CCN(C1(C(=O)NO)CCCC1)S(=O)(=O)c1ccc(Oc2ccc(F)cc2)cc1, COc1cccc(-c2ccc(/C=C\CN3CCCCCC3)cc2Cl)c1, CC(C)=CCC/C(C)=C\CO

AC50, active:
CN(C)c1ccc(Cc2ccc(N(C)C)cc2)cc1 31.1 µM, COCCOc1cc2cc(C(=O)NC3CCN(C(C)C)CC3)n(CC(=O)Nc3ccc(Cl)cn3)c2cn1 100 µM

Assay: ATG_M_61_CIS: Attagene CIS-FACTORIAL HepG2 Assay for M61 Transcription Factor (Internal Marker) (AID 2282937)
Details: HepG2 Attagene CIS-FACTORIAL M61 internal marker reporter; actives raise or lower the signal
In short: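 Readout: fluorescent reporter mRNA fragments resolved by capillary electrophoresis after RT-PCR. Transiently transfected human HepG2 cells carried MRTU constructs reporting endogenous TF activity; 24 h chemical exposure; gain or loss of signal fitted relative to DMSO.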

outcome, inactive:
Cc1[nH]cnc1C[C@H]1CCc2c(C)c3ccccc3n2C1=O, CC(C)CCCCCCCOC(=O)CCCCC(=O)OCCCCCCCC(C)C, O=P(OC(CCl)CCl)(OC(CCl)CCl)OC(CCl)CCl, CN(C)c1ccc(Cc2ccc(N(C)C)cc2)cc1, CC(C)=CCCC(C)=CC=O, COC(=O)c1ccccc1O, O=C1CCC(N2C(=O)c3ccccc3C2=O)C(=O)N1 (stereo not drawn), CC(C)CC(C)(O)C#CC(C)(O)CC(C)C (stereo not drawn), CCC(C)(C)C(=O)O[C@H]1C[C@@H](C)C=C2C=C[C@H](C)[C@H](CC[C@@H]3C[C@@H](O)CC(=O)O3)[C@H]21, CC(C)(O)c1coc(S(=O)(=O)NC(=O)Nc2c3c(cc4c2CCC4)CCC3)c1, O=C(OC[C@H]1O[C@@H](OC(=O)c2cc(O)c(O)c(OC(=O)c3cc(O)c(O)c(O)c3)c2)[C@H](OC(=O)c2cc(O)c(O)c(OC(=O)c3cc(O)c(O)c(O)c3)c2)[C@@H](OC(=O)c2cc(O)c(O)c(OC(=O)c3cc(O)c(O)c(O)c3)c2)[C@@H]1OC(=O)c1cc(O)c(O)c(OC(=O)c2cc(O)c(O)c(O)c2)c1)c1cc(O)c(O)c(OC(=O)c2cc(O)c(O)c(O)c2)c1, Cn1cnc([N+](=O)[O-])c1Sc1ncnc2nc[nH]c12, O=C(O)CC(O)C(=O)O (stereo not drawn), CC[C@H](C)C(=O)O[C@H]1C[C@@H](C)C=C2C=C[C@H](C)[C@H](CC[C@@H]3C[C@@H](O)CC(=O)O3)[C@H]21, O=c1n(CC2CO2)c(=O)n(CC2CO2)c(=O)n1CC1CO1 (stereo not drawn), COCCOc1cc2cc(C(=O)NC3CCN(C(C)C)CC3)n(CC(=O)Nc3ccc(Cl)cn3)c2cn1, CC(C)=CCC/C(C)=C/CO, CCOC(=O)CC(CC(=O)OCC)(OC(C)=O)C(=O)OCC, Cc1ccc(C)c(O)c1, CCCCCCCCCCCCCCCO, CC[C@H]1OC(=O)[C@H](C)[C@@H](O[C@H]2C[C@@](C)(OC)[C@@H](O)[C@H](C)O2)[C@H](C)[C@@H](O[C@@H]2O[C@H](C)C[C@H](N(C)C)[C@H]2O)[C@](C)(O)C[C@@H](C)C(=O)[C@H](C)[C@@H](O)[C@]1(C)O, CC(C)CCO, CC(C)CCCCCCOC(=O)c1ccc(C(=O)OCCCCCCC(C)C)c(C(=O)OCCCCCCC(C)C)c1, Cc1c(-c2cccnc2)c2ccccc2n1CCCCC(=O)O, CCCCC(CC)COC(=O)c1ccc(C(=O)OCC(CC)CCCC)cc1 (stereo not drawn), CCCCCCCCO, O=C(O)CCN(C1(C(=O)NO)CCCC1)S(=O)(=O)c1ccc(Oc2ccc(F)cc2)cc1, COc1cccc(-c2ccc(/C=C\CN3CCCCCC3)cc2Cl)c1, CC(C)=CCC/C(C)=C\CO
